Measured values from article PMC7862700, “An all-to-all approach to the identification of sequence-specific readers for epigenetic DNA modifications on cytosine”.

Legend:
Test in all cases: DAPPL (digital affinity profiling via proximity ligation, sequencing); 10 mM Tris-HCl pH 7.5, 50 mM NaCl, 1 mM DTT, 4% glycerol, room temperature, 30 min; GST-TFs on glutathione beads, 16-mer random dsDNA library, 0.1% formaldehyde crosslink after washing; high values mean tight binding
Conditions in all cases: protein: recombinant; tags: N-terminal GST; dsDNA, one strand shown
[1] = biological target: T1, FLI1 (Homo sapiens, UniProt Q01543 1-452)
T1 sequence: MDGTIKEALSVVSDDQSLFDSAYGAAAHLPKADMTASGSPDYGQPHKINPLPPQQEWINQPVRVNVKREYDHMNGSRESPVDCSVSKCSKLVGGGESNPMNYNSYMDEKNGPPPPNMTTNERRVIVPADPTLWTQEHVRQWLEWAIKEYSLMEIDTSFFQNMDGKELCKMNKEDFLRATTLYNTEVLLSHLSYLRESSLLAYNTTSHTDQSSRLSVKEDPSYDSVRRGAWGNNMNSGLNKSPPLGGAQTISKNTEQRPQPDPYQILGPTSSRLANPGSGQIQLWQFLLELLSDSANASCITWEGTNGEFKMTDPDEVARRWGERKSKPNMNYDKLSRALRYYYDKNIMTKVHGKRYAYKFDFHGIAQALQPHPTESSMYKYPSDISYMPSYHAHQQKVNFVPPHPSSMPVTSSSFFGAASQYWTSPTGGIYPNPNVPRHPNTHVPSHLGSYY
Outline: (§1)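 Yeast served to express human transcription factors as GST fusions, which were then captured on glutathione beads and labelled with DNA barcodes. Pooled with a tag-only sample, they were incubated with 200 nmole of a 16-mer random double-stranded DNA library for 30 min at room temperature in Tris/NaCl/DTT/glycerol buffer, washed, crosslinked with 0.1% formaldehyde, ligated by proximity, amplified by PCR and sequenced. Dividing each hexamer's read frequency for a factor by its frequency for the tag-only sample gives the binding signal.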

[2] = biological target: T2, ELK1 (Homo sapiens, UniProt P19419 1-428)
T2 sequence: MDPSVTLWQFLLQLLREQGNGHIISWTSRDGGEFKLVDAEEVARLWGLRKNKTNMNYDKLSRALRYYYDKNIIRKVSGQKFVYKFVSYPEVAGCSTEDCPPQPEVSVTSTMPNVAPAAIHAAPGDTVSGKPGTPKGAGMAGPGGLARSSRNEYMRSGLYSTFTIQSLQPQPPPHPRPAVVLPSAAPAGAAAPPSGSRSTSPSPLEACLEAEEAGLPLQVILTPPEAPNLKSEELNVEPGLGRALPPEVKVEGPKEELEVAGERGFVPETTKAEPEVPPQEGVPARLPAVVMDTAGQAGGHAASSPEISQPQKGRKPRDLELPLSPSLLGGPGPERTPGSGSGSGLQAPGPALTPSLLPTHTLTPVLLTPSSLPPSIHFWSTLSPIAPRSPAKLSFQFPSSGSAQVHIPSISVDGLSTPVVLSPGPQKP
Outline: as §1

[3] = biological target: T3, GABPA (Homo sapiens, UniProt Q06546 1-454)
T3 sequence: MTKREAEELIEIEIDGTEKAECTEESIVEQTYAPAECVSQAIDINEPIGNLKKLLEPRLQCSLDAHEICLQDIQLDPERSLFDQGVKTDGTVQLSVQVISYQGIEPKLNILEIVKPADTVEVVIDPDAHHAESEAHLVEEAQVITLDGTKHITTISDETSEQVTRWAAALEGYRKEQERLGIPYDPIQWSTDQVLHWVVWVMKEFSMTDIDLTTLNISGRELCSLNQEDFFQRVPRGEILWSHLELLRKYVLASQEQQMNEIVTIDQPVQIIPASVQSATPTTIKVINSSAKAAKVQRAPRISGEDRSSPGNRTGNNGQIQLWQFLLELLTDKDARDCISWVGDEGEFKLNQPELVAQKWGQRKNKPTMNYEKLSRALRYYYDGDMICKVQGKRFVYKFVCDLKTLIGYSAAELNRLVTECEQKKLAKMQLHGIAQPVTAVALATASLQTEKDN
Outline: as §1

[4] = biological target: T4, ERG (Homo sapiens, UniProt P11308 1-479)
T4 sequence: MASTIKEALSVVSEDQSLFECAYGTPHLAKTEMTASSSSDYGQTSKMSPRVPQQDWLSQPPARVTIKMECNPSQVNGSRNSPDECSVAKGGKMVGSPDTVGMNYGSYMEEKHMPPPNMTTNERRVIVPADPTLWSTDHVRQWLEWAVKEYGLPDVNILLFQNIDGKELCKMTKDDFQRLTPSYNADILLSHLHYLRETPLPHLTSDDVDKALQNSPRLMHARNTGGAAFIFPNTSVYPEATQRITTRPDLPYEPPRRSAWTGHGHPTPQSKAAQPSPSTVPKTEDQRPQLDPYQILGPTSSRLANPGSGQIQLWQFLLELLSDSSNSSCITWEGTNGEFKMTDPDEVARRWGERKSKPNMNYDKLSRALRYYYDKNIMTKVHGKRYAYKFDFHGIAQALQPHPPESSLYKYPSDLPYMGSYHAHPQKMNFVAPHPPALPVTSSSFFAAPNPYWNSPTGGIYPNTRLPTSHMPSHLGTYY
Outline: as §1

[5] = biological target: ELF1 (Homo sapiens, UniProt P32519 1-619)
ELF1, sequence (P32519 whole entry): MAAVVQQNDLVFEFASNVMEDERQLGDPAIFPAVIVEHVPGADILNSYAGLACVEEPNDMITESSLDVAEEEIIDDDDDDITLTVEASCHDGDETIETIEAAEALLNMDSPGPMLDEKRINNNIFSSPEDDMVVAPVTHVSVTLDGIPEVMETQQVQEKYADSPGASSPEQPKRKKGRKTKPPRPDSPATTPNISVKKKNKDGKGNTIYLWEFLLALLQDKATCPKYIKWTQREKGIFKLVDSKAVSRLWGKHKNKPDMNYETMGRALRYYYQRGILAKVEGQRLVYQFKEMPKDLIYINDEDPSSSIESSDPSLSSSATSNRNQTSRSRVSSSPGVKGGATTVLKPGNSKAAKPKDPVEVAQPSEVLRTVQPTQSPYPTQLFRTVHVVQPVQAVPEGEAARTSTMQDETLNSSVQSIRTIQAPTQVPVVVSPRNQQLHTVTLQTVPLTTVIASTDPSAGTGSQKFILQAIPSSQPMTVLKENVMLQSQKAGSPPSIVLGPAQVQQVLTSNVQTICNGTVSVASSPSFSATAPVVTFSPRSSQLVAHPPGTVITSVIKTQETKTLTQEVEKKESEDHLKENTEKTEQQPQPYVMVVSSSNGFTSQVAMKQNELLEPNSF
Outline: as §1

[6] = biological target: T5, EHF (Homo sapiens, UniProt Q9NZC4 1-300)
T5 sequence: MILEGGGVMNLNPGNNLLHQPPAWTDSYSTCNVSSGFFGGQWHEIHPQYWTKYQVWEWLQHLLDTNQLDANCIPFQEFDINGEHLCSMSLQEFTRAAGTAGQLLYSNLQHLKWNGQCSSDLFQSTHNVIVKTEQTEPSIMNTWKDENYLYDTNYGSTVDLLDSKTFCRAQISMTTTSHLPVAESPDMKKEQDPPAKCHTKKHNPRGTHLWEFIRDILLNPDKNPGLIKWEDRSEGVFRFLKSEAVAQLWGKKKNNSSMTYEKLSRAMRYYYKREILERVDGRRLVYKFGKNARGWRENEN
Outline: as §1

[7] = biological target: SPI1 (Homo sapiens, UniProt P17947 1-270)
Outline: as §1

[8] = biological target: SPIB (Homo sapiens, UniProt Q01892 1-262)
SPIB, sequence (Q01892 whole entry): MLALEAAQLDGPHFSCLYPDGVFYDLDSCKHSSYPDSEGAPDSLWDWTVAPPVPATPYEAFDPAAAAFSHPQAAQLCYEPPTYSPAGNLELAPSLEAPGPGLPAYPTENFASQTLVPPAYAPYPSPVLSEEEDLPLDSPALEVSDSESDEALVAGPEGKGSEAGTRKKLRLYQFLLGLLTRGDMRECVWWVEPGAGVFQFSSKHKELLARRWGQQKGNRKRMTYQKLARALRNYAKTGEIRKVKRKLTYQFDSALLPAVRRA
Outline: as §1

[9] = biological target: T6, FEV (Homo sapiens, UniProt Q99581 1-238)
T6 sequence: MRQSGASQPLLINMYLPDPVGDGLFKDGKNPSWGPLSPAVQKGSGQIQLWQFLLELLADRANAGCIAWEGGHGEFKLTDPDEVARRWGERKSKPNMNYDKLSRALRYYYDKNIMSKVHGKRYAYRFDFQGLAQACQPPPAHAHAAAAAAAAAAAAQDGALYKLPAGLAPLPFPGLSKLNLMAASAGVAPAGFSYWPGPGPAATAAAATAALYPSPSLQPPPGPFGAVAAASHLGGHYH
Outline: as §1

[10] = biological target: ETV5 (Homo sapiens, UniProt P41161 1-510)
ETV5, sequence (P41161 whole entry): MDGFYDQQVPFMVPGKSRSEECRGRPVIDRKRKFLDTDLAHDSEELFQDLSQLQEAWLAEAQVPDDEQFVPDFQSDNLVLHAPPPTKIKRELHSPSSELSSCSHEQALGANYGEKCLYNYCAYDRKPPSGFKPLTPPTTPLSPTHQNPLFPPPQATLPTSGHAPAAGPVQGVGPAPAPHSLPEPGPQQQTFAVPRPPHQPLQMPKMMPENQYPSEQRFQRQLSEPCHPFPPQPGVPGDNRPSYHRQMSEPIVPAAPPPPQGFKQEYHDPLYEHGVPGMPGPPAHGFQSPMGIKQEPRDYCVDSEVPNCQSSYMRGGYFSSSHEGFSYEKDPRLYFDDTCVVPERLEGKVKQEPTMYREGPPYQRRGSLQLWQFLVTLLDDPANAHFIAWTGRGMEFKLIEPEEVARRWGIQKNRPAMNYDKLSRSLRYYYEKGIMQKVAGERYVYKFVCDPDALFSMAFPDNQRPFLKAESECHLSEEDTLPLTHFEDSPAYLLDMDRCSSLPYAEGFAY
Outline: as §1

[11] = biological target: T7, SPIC (Homo sapiens, UniProt Q8N5J4 1-248)
T7 sequence: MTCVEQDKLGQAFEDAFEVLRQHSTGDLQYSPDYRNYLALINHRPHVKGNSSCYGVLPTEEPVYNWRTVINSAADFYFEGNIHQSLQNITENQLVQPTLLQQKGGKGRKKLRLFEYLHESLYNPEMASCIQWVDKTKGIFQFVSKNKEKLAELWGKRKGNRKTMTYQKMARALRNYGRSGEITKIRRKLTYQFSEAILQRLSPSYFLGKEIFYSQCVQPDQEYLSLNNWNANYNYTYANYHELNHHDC
Outline: as §1

[12] = biological target: ELF4 (Homo sapiens, UniProt Q99607 1-663)
ELF4, sequence (Q99607 whole entry): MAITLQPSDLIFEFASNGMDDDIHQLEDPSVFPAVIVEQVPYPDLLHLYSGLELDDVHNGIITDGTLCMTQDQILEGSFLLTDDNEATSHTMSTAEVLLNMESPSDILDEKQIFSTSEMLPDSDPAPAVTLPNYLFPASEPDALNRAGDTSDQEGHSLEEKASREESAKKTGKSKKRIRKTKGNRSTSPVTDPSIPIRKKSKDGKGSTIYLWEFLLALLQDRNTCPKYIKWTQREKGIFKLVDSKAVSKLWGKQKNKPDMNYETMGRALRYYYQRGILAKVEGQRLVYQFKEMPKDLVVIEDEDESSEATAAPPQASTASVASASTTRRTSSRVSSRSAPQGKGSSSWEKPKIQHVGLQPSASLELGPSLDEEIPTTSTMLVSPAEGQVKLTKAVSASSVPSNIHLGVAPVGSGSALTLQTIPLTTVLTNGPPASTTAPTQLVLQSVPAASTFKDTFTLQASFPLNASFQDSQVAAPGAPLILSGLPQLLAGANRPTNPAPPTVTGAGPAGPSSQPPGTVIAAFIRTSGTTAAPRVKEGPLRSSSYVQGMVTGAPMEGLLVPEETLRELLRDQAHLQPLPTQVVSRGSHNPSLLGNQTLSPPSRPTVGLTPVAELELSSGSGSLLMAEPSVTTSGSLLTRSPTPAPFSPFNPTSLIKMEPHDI
Outline: as §1

[13] = biological target: T8, ELK4 (Homo sapiens, UniProt P28324-2 1-405)
T8 sequence: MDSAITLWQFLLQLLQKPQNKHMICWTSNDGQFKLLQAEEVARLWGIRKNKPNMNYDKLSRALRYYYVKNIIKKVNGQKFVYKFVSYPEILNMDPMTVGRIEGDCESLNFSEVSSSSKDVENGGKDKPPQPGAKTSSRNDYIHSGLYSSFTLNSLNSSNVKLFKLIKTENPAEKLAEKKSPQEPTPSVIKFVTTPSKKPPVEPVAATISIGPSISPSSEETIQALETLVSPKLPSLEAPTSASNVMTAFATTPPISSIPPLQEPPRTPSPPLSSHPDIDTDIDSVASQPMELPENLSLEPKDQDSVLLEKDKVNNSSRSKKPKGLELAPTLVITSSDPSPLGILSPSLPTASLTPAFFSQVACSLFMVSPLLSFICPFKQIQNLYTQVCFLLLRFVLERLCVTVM
Outline: as §1

[14] = biological target: T9, ETV2 (Homo sapiens, UniProt O00321 1-342)
T9 sequence: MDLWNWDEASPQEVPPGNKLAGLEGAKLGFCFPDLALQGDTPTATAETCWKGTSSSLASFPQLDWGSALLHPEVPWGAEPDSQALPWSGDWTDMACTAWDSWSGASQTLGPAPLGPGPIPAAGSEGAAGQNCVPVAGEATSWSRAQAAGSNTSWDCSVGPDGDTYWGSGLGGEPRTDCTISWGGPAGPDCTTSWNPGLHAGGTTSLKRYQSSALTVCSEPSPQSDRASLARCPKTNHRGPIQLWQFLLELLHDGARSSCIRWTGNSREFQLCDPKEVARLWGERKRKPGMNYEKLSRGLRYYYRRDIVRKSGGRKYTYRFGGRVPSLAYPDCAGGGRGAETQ
Outline: as §1

[15] = biological target: T10, ELF3 (Homo sapiens, UniProt P78545 1-371)
T10 sequence: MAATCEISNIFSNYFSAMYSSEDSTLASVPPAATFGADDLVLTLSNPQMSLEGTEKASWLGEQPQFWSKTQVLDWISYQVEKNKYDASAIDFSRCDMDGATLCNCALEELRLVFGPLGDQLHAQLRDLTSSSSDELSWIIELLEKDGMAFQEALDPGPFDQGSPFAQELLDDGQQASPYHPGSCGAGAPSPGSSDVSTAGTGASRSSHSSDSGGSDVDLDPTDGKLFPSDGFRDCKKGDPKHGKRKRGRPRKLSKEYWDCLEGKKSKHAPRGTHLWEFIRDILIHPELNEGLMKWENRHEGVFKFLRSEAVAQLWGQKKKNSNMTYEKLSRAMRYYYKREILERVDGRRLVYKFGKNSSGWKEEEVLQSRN
Outline: as §1

[16] = biological target: ETV1 (Homo sapiens, UniProt P50549 1-477)
ETV1, sequence (P50549 whole entry): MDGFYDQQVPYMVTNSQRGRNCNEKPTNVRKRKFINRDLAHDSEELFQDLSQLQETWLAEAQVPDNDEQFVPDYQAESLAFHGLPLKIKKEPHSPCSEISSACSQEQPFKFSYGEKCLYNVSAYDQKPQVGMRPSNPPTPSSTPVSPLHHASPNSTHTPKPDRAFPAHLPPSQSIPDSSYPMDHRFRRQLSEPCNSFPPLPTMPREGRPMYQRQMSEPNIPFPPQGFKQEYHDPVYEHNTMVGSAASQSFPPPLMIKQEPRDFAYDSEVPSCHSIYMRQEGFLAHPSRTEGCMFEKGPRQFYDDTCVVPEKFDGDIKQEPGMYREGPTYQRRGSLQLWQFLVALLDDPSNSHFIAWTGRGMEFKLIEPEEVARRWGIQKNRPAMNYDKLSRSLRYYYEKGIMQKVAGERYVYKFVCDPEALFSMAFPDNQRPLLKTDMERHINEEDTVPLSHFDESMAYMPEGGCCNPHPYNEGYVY
Outline: as §1

[17] = biological target: T11, ELK3 (Homo sapiens, UniProt P41970 1-407)
T11 sequence: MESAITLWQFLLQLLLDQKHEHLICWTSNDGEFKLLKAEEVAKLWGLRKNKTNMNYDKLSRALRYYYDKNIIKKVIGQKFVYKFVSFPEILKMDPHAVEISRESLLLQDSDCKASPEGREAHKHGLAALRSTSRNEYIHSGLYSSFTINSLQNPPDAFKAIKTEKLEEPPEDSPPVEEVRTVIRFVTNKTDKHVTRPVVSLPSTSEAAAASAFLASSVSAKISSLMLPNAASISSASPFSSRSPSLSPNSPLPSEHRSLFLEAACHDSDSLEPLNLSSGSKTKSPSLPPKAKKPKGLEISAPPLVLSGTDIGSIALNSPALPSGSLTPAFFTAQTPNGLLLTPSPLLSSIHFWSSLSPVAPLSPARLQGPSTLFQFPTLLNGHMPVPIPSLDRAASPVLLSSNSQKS
Outline: as §1

Row | Sequence | binding signal [1] | binding signal [2] | binding signal [3] | binding signal [4] | binding signal [5] | binding signal [6] | binding signal [7] | binding signal [8] | binding signal [9] | binding signal [10] | binding signal [11] | binding signal [12] | binding signal [13] | binding signal [14] | binding signal [15] | binding signal [16] | binding signal [17]
1 | TGTGCA | 1 fold enrichment (6-mer frequency, TF over GST control) | 1.09 fold enrichment (6-mer frequency, TF over GST control) | 1.08 fold enrichment (6-mer frequency, TF over GST control) | 1.16 fold enrichment (6-mer frequency, TF over GST control) | 1.08 fold enrichment (6-mer frequency, TF over GST control) | 1.14 fold enrichment (6-mer frequency, TF over GST control) | 1.08 fold enrichment (6-mer frequency, TF over GST control) | 1.18 fold enrichment (6-mer frequency, TF over GST control) | 1.1 fold enrichment (6-mer frequency, TF over GST control) | 1.15 fold enrichment (6-mer frequency, TF over GST control) | 1.38 fold enrichment (6-mer frequency, TF over GST control) | 1.11 fold enrichment (6-mer frequency, TF over GST control) | 1.09 fold enrichment (6-mer frequency, TF over GST control) | 1.01 fold enrichment (6-mer frequency, TF over GST control) | 1.09 fold enrichment (6-mer frequency, TF over GST control) | 1.05 fold enrichment (6-mer frequency, TF over GST control) | 
2 | CCGCCG | 1.29 fold enrichment (6-mer frequency, TF over GST control) | 1.4 fold enrichment (6-mer frequency, TF over GST control) | 1.41 fold enrichment (6-mer frequency, TF over GST control) | 1.37 fold enrichment (6-mer frequency, TF over GST control) | 1.26 fold enrichment (6-mer frequency, TF over GST control) | 1.34 fold enrichment (6-mer frequency, TF over GST control) | 1.27 fold enrichment (6-mer frequency, TF over GST control) | 1.16 fold enrichment (6-mer frequency, TF over GST control) | 1.55 fold enrichment (6-mer frequency, TF over GST control) | 1.25 fold enrichment (6-mer frequency, TF over GST control) | 1.22 fold enrichment (6-mer frequency, TF over GST control) | 1.29 fold enrichment (6-mer frequency, TF over GST control) | 1.27 fold enrichment (6-mer frequency, TF over GST control) | 1.11 fold enrichment (6-mer frequency, TF over GST control) | 1.23 fold enrichment (6-mer frequency, TF over GST control) | 1.25 fold enrichment (6-mer frequency, TF over GST control) | 1.26 fold enrichment (6-mer frequency, TF over GST control)
3 | ACATGT | 1.23 fold enrichment (6-mer frequency, TF over GST control) | 1.14 fold enrichment (6-mer frequency, TF over GST control) | 1.05 fold enrichment (6-mer frequency, TF over GST control) | 1.11 fold enrichment (6-mer frequency, TF over GST control) | 1.19 fold enrichment (6-mer frequency, TF over GST control) | 1.09 fold enrichment (6-mer frequency, TF over GST control) | 1.14 fold enrichment (6-mer frequency, TF over GST control) | 1.15 fold enrichment (6-mer frequency, TF over GST control) | 1.03 fold enrichment (6-mer frequency, TF over GST control) | 1.16 fold enrichment (6-mer frequency, TF over GST control) | 1.13 fold enrichment (6-mer frequency, TF over GST control) | 1.15 fold enrichment (6-mer frequency, TF over GST control) | 1.27 fold enrichment (6-mer frequency, TF over GST control) | 1.21 fold enrichment (6-mer frequency, TF over GST control) | 1.02 fold enrichment (6-mer frequency, TF over GST control) | 1.09 fold enrichment (6-mer frequency, TF over GST control) | 1.06 fold enrichment (6-mer frequency, TF over GST control)
